Assay outcomes as filed in PubChem.
A selection: hits, their analogues and other compounds. The true share with any hit is near 2.1%.
EP2 modulator: EP2 receptor (human) modulation; 0.83% of 260,000 active; induction, % at 25 µM; P43116; EP2-expressing cells, cAMP HTRF FRET, PGE2 co-stimulation;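 active = compounds whose cAMP rise, as percent of the full-agonist control response, exceeds 60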;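 note: rat C6 glioma line stably carrying human EP2 under a CMV promoter; the protocol text gives 20 µM as final concentration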
CHT PAM: allosterically activates the human high affinity choline transporter; B-score at 10 µM; AID 488977; 0.49% of 310,000 active; CHT-expressing cells, membrane potential dye, choline EC20; hits give high values; LV-AA mutant CHT in HEK293 cells;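 active = initial fluorescence not abnormally high and integrated response B-score, plate-corrected, over 3 SD above library mean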
Target sequence (Q9GZV3 whole entry, looked up): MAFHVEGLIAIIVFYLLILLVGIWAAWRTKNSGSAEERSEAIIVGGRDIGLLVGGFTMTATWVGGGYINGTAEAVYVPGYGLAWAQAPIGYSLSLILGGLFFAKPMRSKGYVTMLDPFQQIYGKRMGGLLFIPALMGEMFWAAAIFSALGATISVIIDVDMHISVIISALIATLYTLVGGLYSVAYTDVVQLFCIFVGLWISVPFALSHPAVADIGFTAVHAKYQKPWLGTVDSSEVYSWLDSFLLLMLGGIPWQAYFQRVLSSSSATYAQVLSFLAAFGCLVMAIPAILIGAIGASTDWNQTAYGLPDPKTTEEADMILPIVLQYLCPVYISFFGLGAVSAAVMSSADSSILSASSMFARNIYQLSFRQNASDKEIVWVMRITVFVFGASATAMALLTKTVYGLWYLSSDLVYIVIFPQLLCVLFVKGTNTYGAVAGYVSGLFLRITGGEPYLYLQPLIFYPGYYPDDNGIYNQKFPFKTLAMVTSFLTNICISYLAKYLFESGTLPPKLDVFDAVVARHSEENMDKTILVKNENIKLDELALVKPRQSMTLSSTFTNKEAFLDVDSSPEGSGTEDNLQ
CHT inh: inhibits the human high affinity choline transporter; 0.86% of 310,000 active; B-score at 10 µM; Q9GZV3; CHT-expressing cells, membrane potential dye, choline response; hits give low values;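 active = B-score over 3 SD under the library average, and starting fluorescence ratio not unusually high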;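 note: choline stimulus applied at its EC90 after an EC20 pre-addition; B-score computed on integrated fluorescence ratio after choline addition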
PGE2 EP2 inh: blocks the human prostaglandin E2 receptor EP2. P43116. C6 glioma cells expressing human EP2, cAMP TR-FRET; cells stimulated with saturating PGE2. inhibition, % at 25 µM. 0.52% of 260,000 active. AID 1422;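 active = percent inhibition above 40 after rounding to a whole number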;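 note: rat C6 glioma host cells with rolipram phosphodiesterase inhibitor present; the protocol text gives 20 µM as final concentration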
Numbers stand for hits; n = inactive; x = no result given; ! = not active in a repeat.

SMILES | EP2 modulator | CHT PAM | CHT inh | PGE2 EP2 inh
Clc1ccc2c(c1)c1cc(Cl)ccc1n2CN1CCOCC1 | 64 | n | n | n
CC(C)[C@H](Nc1ccc(C(F)(F)F)cc1[N+](=O)[O-])C(=O)O | n | n | n | n
Cc1cc2cc3c(cc2nc1SCC(=O)NCc1ccc2c(c1)OCO2)OCO3 | n | x | x | n
COc1cccc(OCc2cc(/C=N/Nc3ccc(C(=O)O)cc3)ccc2OC)c1 | 62 | n | n | n
Cc1cc(C(C)(C)C)oc1C(=O)N(CC(=O)NC1CCCC1)c1ccc(F)cc1 | n | n | n | n
CCOC(=O)C(C)n1ncc2c3sc(C)cc3n(Cc3ccc(F)cc3)c2c1=O (configuration not stated) | 65 | x | x | x
O=S(=O)(O)c1ccc(N=Nc2ccc3c(S(=O)(=O)O)cccc3c2O)c2ccccc12 | n | x | x | 56
Cc1nn(CC(=O)NC2CCCCC2)c(=O)c2cc3ccsc3n12 | n | x | x | x
COc1ccc(-c2nn(Cc3ccccn3)c(=O)o2)c2ccccc12 | n | x | x | n
COC(=O)c1sc2ncn(Cc3c(Cl)cccc3Cl)c(=O)c2c1C | n | x | x | n
NS(=O)(=O)c1ccc(N=Nc2ccc[nH]c2=O)cc1 | n | x | x | n
CCSc1nc(-c2ccccc2)c(C#N)c(=O)[nH]1 | n | n | n | 50
COC(=O)c1cccc(S(=O)(=O)N(Cc2cccs2)Cc2cc3cc(OC)ccc3[nH]c2=O)c1 | n | x | x | 46
Cc1ccc2cc(CN(Cc3nnnn3C3CCCCC3)C3CCCC3)c(=O)[nH]c2c1C | n | x | x | n
COCCNC(=S)N(Cc1cccs1)Cc1cc2ccc(C)c(C)c2[nH]c1=O | n | x | x | n
C=CCn1c[n+](CC(=O)c2cc(C(C)(C)C)c(O)c(C(C)(C)C)c2)c2ccccc21 | n | x | x | n
COc1ccccc1CN(Cc1cncn1C)C1CC(C)(C)NC(C)(C)C1 | n | x | x | n
NC(N)=Nc1ccc(-c2ccc(N=C(N)N)cc2)cc1 | n | x | x | 48.5
CCc1ccc(CNC(=O)c2ccc(OC)c(OC3CCN(C(C)C)CC3)c2)nc1 | x | n | -9.6 | x
CC1(C)OC(=O)C(=Cc2ccc(-c3ccc(S(N)(=O)=O)cc3)o2)C(=O)O1 | n | n | n | 43
COc1ccc2c(-c3ccccc3)cc(SC(C)C(N)=O)nc2c1 (configuration not stated) | 62 | n | n | n
CC1(C)O[C@H]2[C@@H](O1)[C@@H](On1nnc3ccc(Cl)cc31)O[C@@H]2[C@@H]1COC(C)(C)O1 | n | x | x | 52
C[C@H](NC(=O)c1nc[nH]c1C(=O)N[C@@H](Cc1ccccc1)C(=O)OC(C)(C)C)c1ccccc1 | 64 | n | n | n
CC1=CC(=O)c2ccccc2C1=O | n | n | n | 46
C=CCNC(=O)c1c(NC(=O)c2ccc(OC)c(OC)c2)sc2c1CCCC2 | 66 | x | x | n
SMILES | EP2 modulator | CHT PAM | CHT inh | PGE2 EP2 inh
NC[C@H](O)c1ccc(O)c(O)c1 | 72 | n | n | n
COc1ccc(-c2csc3nc(C)n(-n4cccc4)c(=O)c23)cc1OC | n | n | n | n
Cc1ccccc1NCc1ccccc1O | n | n | n | n
Cc1ccc(-n2c(SCC(=O)N3CCCC(C)C3)nnc2-c2ccco2)cc1 (configuration not stated) | n | x | x | 93
CCc1nn(CC(=O)NCc2cccs2)c(=O)c2cc3sccc3n12 | n | x | x | x
Nc1nc(N2CCN(C/C=C/c3ccccc3)CC2)nc2ccccc12 | n | n | -6.8 | n
Cn1c(=S)c2[nH]c(SCCN3C(=O)c4ccccc4C3=O)nc2n(C)c1=O | n | x | x | 41
Cn1cnc([N+](=O)[O-])c1Sc1nc(N)nc2c1ncn2Cc1ccccc1 | n | x | x | 53
O=Cc1coc2c(ccc3ccccc32)c1=O | x | n | -6.5 | x
C(C#CCCCCCCCCC[n+]1ccccc1)#CCCCCCCCCC[n+]1ccccc1 | x | 7.6 | n | x
COc1cc2c(cc1NC(=S)Nc1cccc3ccccc13)oc1ccccc12 | n | n | n | 43
C[C@H]1CN(C(=O)c2cc(C3CC3)no2)[C@@H](C)CN1Cc1ccco1 | n | x | x | n
CCN1CCN(c2ccc(NC(=O)c3ccc([N+](=O)[O-])o3)cc2Cl)CC1 | n | x | x | 116!
CC(=O)c1ccc(NC(=O)Nc2ccc3c(c2)N(C)C(=O)CS3)cc1 | n | n | n | 79.0
Cc1cc2cc(NS(=O)(=O)c3ccc4c(c3)CCC(=O)N4)ccc2o1 | n | x | x | n
COCCCNC(=O)c1c(NC(=O)c2ccccc2C)sc2c1CCCC2 | n | x | x | 45
CCc1ccccc1NC(=O)CSc1nc2ccc(OC)cc2cc1C | 70 | x | x | n
COc1ccccc1CN(Cc1coc2ccc(C)cc2c1=O)CC1CCCO1 (configuration not stated) | n | x | x | n
CCCOC(=O)C(C)n1c(-c2ccccc2)nc2ccccc2c1=O (configuration not stated) | 61 | n | n | n
COc1ccc(C(c2nnnn2C2CCCCC2)N2CCN(c3ccccc3F)CC2)cc1OC (configuration not stated) | n | x | x | n
O=C(NCc1ccccc1)[C@@H]1C[C@H]1[C@@H](NP(=O)(c1ccccc1)c1ccccc1)c1ccccc1 | n | n | n | n
O=C1/C(=C/c2cccnc2)SC(=S)N1CCc1ccccc1 | n | n | n | n
c1ccc2c(CN3CCN(Cc4c[nH]c5ccccc45)CC3)c[nH]c2c1 | n | x | x | 62
COc1ccc(N2CCN(C(c3cc4cccc(C)c4[nH]c3=O)c3nnnn3C(C)(C)C)CC2)cc1 (configuration not stated) | n | x | x | n
CCc1nn2c(C)cc(C)nc2c1-c1ccc(F)cc1 | n | x | x | n
SMILES | EP2 modulator | CHT PAM | CHT inh | PGE2 EP2 inh
CCCC(=O)Nc1ccc(NC(=O)c2ccc(F)cc2)nc1 | n | x | x | n
CCOc1ccc(C2C(C#N)=C(N)Oc3c2ccc2ccccc32)cc1OCC (configuration not stated) | n | x | x | n
O=C(Nc1ccc(N2CCOCC2)cc1)c1ccc([N+](=O)[O-])o1 | x | n | n | x
COc1cc(N=c2ssnc2Cl)cc(OC)c1 | n | n | n | 95
CCOC(=O)c1sc(N/N=C/c2ccccc2)nc1C | 62 | n | n | n
C[N+](C)(C)c1cc2c(nn1)Nc1ccccc1S2 | n | x | x | 49
CCc1ccc2[nH]c(=O)c(CN(Cc3ccccc3)Cc3nnnn3C3CCCCC3)cc2c1 | 74.4 | x | x | n
COc1ccc(NC(=O)C2CCCN(S(=O)(=O)c3ccc(C)cc3)C2)c(OC)c1 (configuration not stated) | n | x | x | n
CC(C)C1Cc2c(C#N)c(N)sc(=S)c2CO1 (configuration not stated) | n | n | n | 59
O=C1C(=O)c2ccccc2C(O)=C1C(CCc1ccccc1)C1=C(O)c2ccccc2C(=O)C1=O | n | x | x | 42
O=C(CCN1CCCCCC1)c1ccccc1 | n | n | n | 52
COc1ccccc1C(NC(=O)c1ccccn1)c1nccn1C (configuration not stated) | n | x | x | x
COc1cccc(C(=O)Nc2ccc(S(=O)(=O)N3CCCCC3)cc2)c1 | n | x | x | n
COc1ccc(N2CCN(C(=O)CSc3ncnc4sc(C)c(C)c34)CC2)cc1 | n | x | x | n
